The panel holds about 79,000 compounds, 15% with a hit somewhere; the sample as a whole holds those more often. A number with no mark means an inactive call. Active and inactive are the calls of the source. Cut-off read from the data, not from the text of the source: active = growth inhibition above about 70%; inactive = the rest.
Tests used:
[1] = NCI Yeast Anticancer Drug Screen. Data for the rad50 strain (AID 155);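 note: 0% = growth of vehicle-only cultures of the same strain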; conditions: S. cerevisiae rad50 strain growth inhibition, active compounds read high
Summary of the method: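 Growth of the mutant yeast was measured after compound exposure and referenced to vehicle-treated cultures.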

[2] = NCI Yeast Anticancer Drug Screen. Data for the mec2-1 strain (AID 157); conditions: S. cerevisiae mec2-1 strain, active compounds read high
Summary of the method: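 Using mec2-1 yeast: add compound, measure growth, express inhibition versus vehicle-treated cultures.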

[3] = NCI Yeast Anticancer Drug Screen. Data for the sgs1 mgt1 strain (AID 161);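 note: 0% = growth of cultures given vehicle only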; conditions: S. cerevisiae sgs1 mgt1 strain, active compounds read high
Summary of the method: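 Yeast cells carrying a defined DNA-repair defect were exposed to test compounds. Growth inhibition was measured relative to vehicle-treated controls.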

[4] = NCI Yeast Anticancer Drug Screen. Data for the cln2 rad14 strain (AID 165);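 note: 0% = growth equal to vehicle treated cultures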; conditions: S. cerevisiae cln2 rad14 strain, active compounds read high
Summary of the method: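 Yeast strain cln2 rad14, bearing defects in cell cycle control and DNA repair, serves as the test system; values reflect growth inhibition compared with vehicle.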

[5] = NCI Yeast Anticancer Drug Screen. Data for the bub3 strain (AID 167); conditions: S. cerevisiae bub3 mutant strain, active compounds read high
Summary of the method: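 Whole-cell yeast assay. The mutant strain was incubated with compounds, and growth inhibition was determined by comparison with vehicle-treated cells.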

[6] = NCI Yeast Anticancer Drug Screen. Data for the mlh1 rad18 strain (AID 175); conditions: S. cerevisiae mlh1 rad18 strain growth inhibition, active compounds read high
Summary of the method: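 Steps: expose repair-defective yeast to compound; measure growth; express inhibition against vehicle-treated controls.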

[7] = at 5.0 µM (retest, dose inferred, filed as 0.5)
[8] = at 50.0 µM (retest, dose inferred, filed as 5.0)

Structure (SMILES) | growth inhibition [1, 7] | growth inhibition [1, 8] | growth inhibition ([1]; at 50.0 µM) | growth inhibition [2, 7] | growth inhibition [2, 8] | growth inhibition ([2]; at 50.0 µM) | growth inhibition [3, 7] | growth inhibition [3, 8] | growth inhibition ([3]; at 50.0 µM) | growth inhibition [4, 7] | growth inhibition [4, 8] | growth inhibition ([4]; at 50.0 µM) | growth inhibition [5, 7] | growth inhibition [5, 8] | growth inhibition ([5]; at 50.0 µM) | growth inhibition [6, 7] | growth inhibition [6, 8] | growth inhibition ([6]; at 50.0 µM)
CCC[CH2][Sn]([Cl])([CH2]Cl)[CH2]CCC | 97% (active) | 99% (active) | 99% (active) | 99% (active) | 100% (active) | 99.2% (active) | 98% (active) | 99% (active) | 99.4% (active) | 98% (active) | 98% (active) | 99.3% (active) | 98% (active) | 99% (active) | 99.3% (active) | 99% (active) | 99% (active) | 99.2% (active)
CC(=O)O[C@H]1CC[C@H]2[C@@H]3CCC4=CC(=O)CC[C@@H]4[C@H]3CC[C@]12C | 2% | 93% (active) | 96.8% (active) | -1% | 92% (active) | 93.5% (active) | -4% | 91% (active) | 97.8% (active) | -3% | 39% | 14.8% | 1% | 84% (active) | 76.2% (active) | 0% | 89% (active) | 97.3% (active)
S=P(Nc1ccccc1)(Nc1ccccc1)Oc1ccccc1 | 2% | 98% (active) | 99% (active) | -4% | 98% (active) | 99% (active) | -4% | 98% (active) | 99.2% (active) | -4% | 97% (active) | 98.7% (active) | 9% | 97% (active) | 98.7% (active) | 7% | 97% (active) | 97.5% (active)
CCCCCCC[CH2][Sn]([F])([F])[CH2]CCCCCCC | 3% | -7% | 41% | 12% | 4% | 46.5% | -1% | -2% | 7.45% | -1% | -5% | 19.9% | 4% | -1% | -5.1% | 4% | -15% | 40.2%
CCC(=O)O[C@H]1CC[C@H]2[C@@H]3CCC4=C/C(=N/OC(=O)c5cccc6c(=O)c7ccccc7[nH]c56)CC[C@]4(C)[C@H]3CC[C@]12C | 29% | 83% (active) | 53.8% | 26% | 31% | 77.4% (active) | -26% | 52% | 79.3% (active) | -14% | 43% | 47.1% | 10% | 66% | 74.4% (active) | 29% | 40% | 17.6%
COC1OC(COC(C)=O)C(OC(C)=O)C(OC(C)=O)[C]1(OC(C)=O)[Hg][O]C(C)=O (configuration not stated) | 99% (active) | 99% (active) | 99.3% (active) | 100% (active) | 100% (active) | 98.5% (active) | 99% (active) | 99% (active) | 99.7% (active) | 99% (active) | 98% (active) | 99.4% (active) | 99% (active) | 99% (active) | 97.8% (active) | 99% (active) | 99% (active) | 99.7% (active)
O=C(OCc1ccccc1)C(C(Cl)c1ccccc1)N(Cc1ccccc1)Cc1ccccc1 (configuration not stated) | -2% | 53% | 90.8% (active) | 3% | 65% | 81.2% (active) | -1% | 50% | 85.5% (active) | 1% | 53% | 89.8% (active) | -1% | 49% | 67.7% | -1% | 56% | 86.5% (active)
COC1=[C]([Hg][Br])C(OC)OC1OC (configuration not stated) | 99% (active) | 99% (active) | 99.6% (active) | 98% (active) | 99% (active) | 99.5% (active) | 99% (active) | 99% (active) | 99.5% (active) | 98% (active) | 98% (active) | 98.8% (active) | 99% (active) | 99% (active) | 98.9% (active) | 99% (active) | 99% (active) | 99.5% (active)
CCC1CC2C3Cc4ccc(OC)c(O)c4C2(CCN3C)CC1=O (configuration not stated) | 6% | 3% | -6.45% | -12% | -2% | -6% | 19% | 9% | -8% | 14% | 11% | -5.3% | 24% | 19% | -1.25% | 9% | 9% | -7.5%

Reference: PubChem BioAssay (NCI)
